53 compounds from ChEMBL document CHEMBL4513216, “Probing the Open Global Health Chemical Diversity Library for Multistage-Active Starting Points for Next-Generation Antimalarials” (ACS Infect Dis, 2020) can be followed below.

The structures appear in SMILES notation. Out of some 68,000 compounds screened, about 2,700 (4%) showed an effect of 50% or more. For the sample, strong results were picked, then their nearest neighbours and some compounds at random.

The test system of this test is Plasmodium berghei. Kind of test: Screen against P. berghei liver stage (PbLuc), transformed with Luciferase, at 2uM. It counts as functional, HepG2. The conditions noted are these: tested at 2 uM.
As to `CN(Cc1ccccn1)C1CC2(CCN(Cc3ccccn3)CC2)C1`, the INHIBITION came out at 34.48%.

On to `Cc1ncccc1NC(=O)[C@H]1C[C@@H]2CCN(Cc3ccsc3)C[C@H]2O1`, for which the INHIBITION is -30.39%.

For `COc1ncccc1CNC(=O)NCc1ccco1`, the INHIBITION is -2.87%.

With `CC(C)c1nnc(NC(=O)CCC(=O)NCC2CCCO2)s1` (stereo not drawn), the INHIBITION was determined as 4.39%.

Regarding `Cc1ccccc1-c1noc(CNc2ccc(F)cc2OCCO)n1`, the INHIBITION stood at 20.77%.

Take `CCc1nc(C)c(CN2CCN(c3ncnc4scc(C)c34)CC2)[nH]1`: the INHIBITION is given as -33.43%.

Turning to `CC(NC(=O)N1CCc2sccc2C1)c1nncn1C` (stereo not drawn), the INHIBITION is recorded as 64.21%.

With `CCc1ncncc1C(=O)NCCNC(=O)c1ccc(C)c(F)c1`, the INHIBITION was found to be -18.39%.

`Cc1ccc(S(=O)(=O)NCC(C)C#N)cc1Br` (stereo not drawn): the INHIBITION was found to be 4.88%.

In the case of `Cc1nc(C)n(C2CCCN(C(=O)CCCc3ccccn3)C2)n1` (stereo not drawn), the INHIBITION worked out at 70.27%.

With `O=C1CO[C@@H]2CN(CC3CC3)C[C@H]2N1Cc1cccc(F)c1`, the INHIBITION is on record as 52.81%.

With `Cc1c(C(=O)N(C)C)cccc1N(C)S(C)(=O)=O`, the INHIBITION was -0.02%.

For the compound `Cc1cccc(NC(=O)c2[nH]nc(C(C)C)c2Br)n1`, the INHIBITION was 80.46%.

Regarding `CN1CC(=O)c2sc(NCCc3ccccc3)nc2C1`, the INHIBITION is listed as -24.17%.

On to `CCn1nc2c(cc1=O)CN(Cc1nc(-c3ccccn3)no1)CC2`, for which the INHIBITION was -27.03%.

Regarding `CC(C)c1nn(C)c(N(C)C)c1CNC1CCN(CC2CC2)CC1`, the INHIBITION was found to be 10.61%.

With `CCOc1cccnc1C(=O)N1CC=C(c2ccc(O)cc2)CC1`, the INHIBITION was 7.46%.

As for `CN1C[C@@H](NC(=O)c2ccccc2)C[C@H]1c1nc(-c2cnccn2)no1`, the INHIBITION is listed as 23.26%.

With `CS(=O)(=O)c1ccc(CC(=O)N2CCN3CCNC(=O)C3C2)cc1` (stereo not drawn), the INHIBITION amounted to 83.83%.

For `CN(C)CCN(Cc1ccsc1)C(=O)C1=NNC(=O)CC1`, the INHIBITION was determined as 31.51%.

For the compound `OCCOCc1n[nH]c2c1CN(Cc1ccccn1)C2`, the INHIBITION is recorded as 2.69%.

`CCc1ocnc1C(=O)Nc1ccc2ccn(CCN(C)C)c2c1`: the INHIBITION came out at 53.19%.

Regarding `Cc1cccc(OCCCNC(=O)NC(C)c2nncn2C)c1` (stereo not drawn), the INHIBITION is reported as -7.01%.

Regarding `CN(CC(=O)NCCC#N)C(c1ccccc1)c1ccc(F)cc1` (stereo not drawn), the INHIBITION was 13.11%.

Take `O=C(COc1ccc2cccnc2c1)N1CCN[C@H]2CS(=O)(=O)C[C@H]21`: the INHIBITION worked out at -7.4%.

As for `O=C(CCc1ccccc1)C1CCCN(Cc2cncn2C2CC2)C1` (stereo not drawn), the INHIBITION was found to be 21.67%.

For `CN(c1ccccc1)S(=O)(=O)c1cc2c(c(C(=O)O)c1)OCCO2`, the INHIBITION was determined as 53.19%.

Turning to `CCCc1nnc(NC2CCN(C3CCOCC3)CC2)o1`, the INHIBITION came to 45.66%.

Take `COc1c(CNCCC(=O)NC2CCCC2)c(C(C)C)nn1C`: the INHIBITION turned out to be -5.09%.

For `Cc1ncsc1C(=O)N1CCN(Cc2ccccc2)CC1C` (stereo not drawn), the INHIBITION was determined as -12.06%.

Regarding `OC1(Cn2ccc3ncccc32)CCN(Cc2cc(F)cc(F)c2)CC1`, the INHIBITION was 31.56%.

As for `CC(NC(=O)Cn1cccn1)c1cccnc1` (stereo not drawn), the INHIBITION was determined as 42.58%.

`CN(CCNC(=O)c1cnc(-c2ccccc2)nc1)S(C)(=O)=O`: the INHIBITION is on record as -50.8%.

As for `CN1[C@@H]2CC[C@H]1CN(C(=O)CCc1csc(N)n1)CC2`, the INHIBITION amounted to 41.86%.

In the case of `COCCc1noc(CN2C(=O)OC[C@@H]2C(C)C)n1`, the INHIBITION is recorded as -7.66%.

Regarding `COc1ccccc1CN(CC1CCCO1)C(=O)c1scnc1C` (stereo not drawn), the INHIBITION is 21.54%.

On to `CS(=O)(=O)c1ccc(OCCCN2CCc3cncnc3C2)cc1`, for which the INHIBITION is reported as 20.53%.

For `Cc1ocnc1C(=O)N(C)[C@@H]1CC[C@@H](Oc2ccccc2)[C@@H]1O`, the INHIBITION is 67.27%.

With `CCc1noc(CS(=O)(=O)Cc2ccccc2Cl)n1`, the INHIBITION is recorded as 61.32%.

As for `COc1ncccc1CNC(=O)c1cc(C)on1`, the INHIBITION was found to be -18.38%.

`CCN(C(=O)CS(=O)(=O)c1cc(OC)c(OC)cc1C)C1CC1`: the INHIBITION stood at 35.41%.

On to `C=C(C)COc1cccc(C(=O)N(C)C(C)c2ccncn2)c1` (stereo not drawn), for which the INHIBITION was found to be 18.88%.

On to `c1cn(-c2ccc(CN3CCOC(Cn4cncn4)C3)cc2)cn1` (stereo not drawn), for which the INHIBITION is given as 40.88%.

Take `CCc1ccc(CN(C)C(=O)c2cnc3c(c2)nc(N)n3CC)nc1`: the INHIBITION is on record as 17.5%.

As for `COc1cc(C(=O)O)cc(I)c1OCC(=O)NCCc1ccccc1`, the INHIBITION came out at 56.69%.

Turning to `Cn1c(=NC(=O)CSCC(=O)Nc2nccs2)sc2ccccc21`, the INHIBITION was -29.3%.

As to `CN(C(=O)Cn1nc(-c2ccc(F)cc2)ccc1=O)C1CCS(=O)(=O)C1` (stereo not drawn), the INHIBITION is 11.87%.

`COc1cccc(CCC2CCCN(C(=O)c3ccccn3)C2)c1` (stereo not drawn): the INHIBITION is on record as 26.74%.

Turning to `Cc1cc(C(C)NC(=O)c2cnc3onc(C)c3c2)c(C)o1` (stereo not drawn), the INHIBITION is reported as 4.49%.

On to `c1ccc(SCCN2CCN(CCn3cncn3)CC2)cc1`, for which the INHIBITION is 30.62%.

As to `O=C(NC1CCCCNC1=O)c1cc2ccccc2[nH]c1=O` (stereo not drawn), the INHIBITION turned out to be -0.79%.

Turning to `CCNCc1ccc(OCc2ccc3c(c2)OCCO3)cc1`, the INHIBITION was 12.94%.

On to `COCCCNC(=O)c1c(-n2cnnn2)sc2c1CCC2`, for which the INHIBITION is -0.44%.
